Assay [1] in a line: NCI Yeast Anticancer Drug Screen. Data for the rad50 strain (AID 155).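 Also: 0% = growth of vehicle-only cultures of the same strain.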 The following applies: S. cerevisiae rad50 strain growth inhibition; at 50.0 µM; hits give high values. A digest of the protocol: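 Readout: growth inhibition relative to vehicle-treated cultures. Compound exposure was carried out in a genetically defined yeast strain deficient in DNA damage repair.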
The nature of assay [2]: NCI Yeast Anticancer Drug Screen. Data for the mec2-1 strain (AID 157). The following applies: S. cerevisiae mec2-1 strain, at 50.0 µM, hits give high values. The procedure, abridged: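 Cells of the genetically defined mec2-1 yeast strain are incubated with test compound. Inhibition of growth is calculated against vehicle-treated controls.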
Assay [3] can be described thus: NCI Yeast Anticancer Drug Screen. Data for the sgs1 mgt1 strain (AID 161).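 Also: 0% = growth of cultures given vehicle only.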 The conditions noted are these: S. cerevisiae sgs1 mgt1 strain, at 50.0 µM, hits give high values. A digest of the protocol: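 Read-out: growth inhibition vs vehicle controls. Cells: mutant yeast strain deficient in DNA damage repair.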
The nature of assay [4]: NCI Yeast Anticancer Drug Screen. Data for the cln2 rad14 strain (AID 165).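 Also: 0% = growth equal to vehicle treated cultures.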 The conditions noted are these: S. cerevisiae cln2 rad14 strain, at 50.0 µM, hits give high values. The procedure, abridged:
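The screen exposed genetically defined yeast (cln2 rad14) to test compounds and scored growth inhibition relative to vehicle-treated controls.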

The nature of assay [5]: NCI Yeast Anticancer Drug Screen. Data for the bub3 strain (AID 167). The conditions noted are these: S. cerevisiae bub3 mutant strain, at 50.0 µM, hits give high values. The procedure, abridged:
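Readout: yeast growth inhibition, expressed relative to vehicle-only wells. The test organism is a mutant strain from a panel with lesions in DNA repair or checkpoint genes.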

Assay [6] is described as follows: NCI Yeast Anticancer Drug Screen. Data for the mlh1 rad18 strain (AID 175). The conditions noted are these: S. cerevisiae mlh1 rad18 strain growth inhibition; at 50.0 µM; hits give high values. A digest of the protocol:
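Compound-treated yeast growth, normalised to vehicle controls. Strain bears defined DNA repair mutations.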

Each structure is given as a SMILES string. Compounds without any hit were thinned out: in the full panel of roughly 79,000, 15% have a hit. A number with no mark means an inactive call. Activity calls are given as the source filed them. Rule as the data show it: active = growth inhibition above about 70%; inactive = the rest.

Take `CCOC(=O)C(Cc1cc(C)c(O)c(I)c1)NC(C)=O` (stereo unspecified): the growth inhibition in assay [1] was -18.4%; in assay [2], -1.1%; in assay [3], -11.2%; in assay [4] it was 4.2%; in assay [5], 5.85%; in assay [6], -5.85%.

In the case of `C[n+]1cc(Br)c2ccccc2c1`, the growth inhibition was 4.05% in assay [1]; -6.25% in assay [2]; 3.4% in assay [3]; -13.2% in assay [4]; 1.4% in assay [5]; 3.45% in assay [6].

With `COc1ccccc1NC(=O)C1=C(C)NC(C)=C(C(=O)Nc2ccccc2OC)C1C1=CC=COC1`, the growth inhibition in assay [1] was -30.4%; in assay [2], -12.8%; in assay [3], -25.9%; in assay [4] it was -1.1%; in assay [5], 13.1%; in assay [6], -15.5%.

With `O=C(/C=C\c1cccc2ccccc12)c1cccc2ccccc12`, the growth inhibition in assay [1] was 35.5%; in assay [2] it was 12.8%; in assay [3], 0.55%; in assay [4], -4.75%; in assay [5] it was 23.1%; in assay [6] it was 34.4%.

Take `COc1ccc(COC(=O)Oc2ccc(Cl)cc2)cc1OC`: the growth inhibition in assay [1] was 93.8% (active); in assay [2], 63.3%; in assay [3] it was 50.7%; in assay [4], 79.8% (active); in assay [5], 90.5% (active); in assay [6], 94.8% (active).

For `NC(=O)OCC1CCCCC1OC(N)=O` (stereo unspecified), the growth inhibition in assay [1] was 26.1%; in assay [2], -17.4%; in assay [3] it was -14.4%; in assay [4], -92.7%; in assay [5], -2.6%; in assay [6], -10.4%.

For the compound `O=C1C2C3C=C4c5ccccc5N(c5ccccc5)C4(C2C(=O)N1c1ccc([N+](=O)[O-])cc1)[C@H]1C(=O)N(c2ccc([N+](=O)[O-])cc2)C(=O)[C@@H]31` (stereo partly specified), the growth inhibition in assay [1] was 14.7%; in assay [2] it was 22.1%; in assay [3], 21.9%; in assay [4], 13.2%; in assay [5], 28%; in assay [6], 19.1%.

In the case of `CCC(CC)C(=O)NC(=O)NC`, the growth inhibition in assay [1] is -4.85%; in assay [2], -16.5%; in assay [3] it was -21.2%; in assay [4], -25.1%; in assay [5], -8.05%; in assay [6] it was 21%.

As to `CCCCCCCCCC[n+]1cccc(C(N)=O)c1`, the growth inhibition in assay [1] is 3.7%; in assay [2], -17.2%; in assay [3] it was 13.8%; in assay [4], 3.75%; in assay [5] it was -1.05%; in assay [6], 28.9%.

Take `Cc1ccc(S(=O)(=O)N2CCOCC2)cc1`: the growth inhibition is -2.9% in assay [1]; -20.1% in assay [2]; -13.3% in assay [3]; 15.5% in assay [4]; -0.7% in assay [5]; -30.4% in assay [6].

Take `COc1ccc(C(=O)OCc2ccccc2CN2CCCCC2)cc1`: the growth inhibition in assay [1] was -4.75%; in assay [2] it was -7.25%; in assay [3] it was 11.4%; in assay [4], -16.3%; in assay [5], -14.2%; in assay [6], -5.6%.

Turning to `O=S1CCCO1` (stereo unspecified), the growth inhibition was -7.55% in assay [1]; -8.6% in assay [2]; -13.8% in assay [3]; -41.2% in assay [4]; 11% in assay [5]; 0.3% in assay [6].

As for `CS(=O)(=O)OCC(O)C(O)C(OS(C)(=O)=O)C(O)COS(C)(=O)=O` (stereo unspecified), the growth inhibition is 7.1% in assay [1]; 1.75% in assay [2]; -7.75% in assay [3]; 21.3% in assay [4]; -8.55% in assay [5]; 7.35% in assay [6].

On to `O=C1NC(=O)C(c2ccsc2)(c2cccs2)N1` (stereo unspecified), for which the growth inhibition in assay [1] is 20.9%; in assay [2] it was -9.3%; in assay [3], 1%; in assay [4], 14.3%; in assay [5], 5.05%; in assay [6], -1.65%.

`ClCc1ccc(-c2ccccc2)cc1`: the growth inhibition in assay [1] was 48.8%; in assay [2], 16.4%; in assay [3], 19.7%; in assay [4] it was 26.7%; in assay [5] it was 8.7%; in assay [6] it was 47%.

For the compound `COc1ccc2c(C#N)cc3c4ccccc4ncc3c2c1`, the growth inhibition in assay [1] was 16.6%; in assay [2], 7%; in assay [3], -9.6%; in assay [4], 19.1%; in assay [5] it was -4.35%; in assay [6], -10.8%.

For `Clc1nnc(Cl)c2ncccc12`, the growth inhibition in assay [1] was 3.6%; in assay [2], 8.3%; in assay [3], -3.6%; in assay [4], -2.95%; in assay [5], -3%; in assay [6], -1.75%.

Take `CCOC(=O)C(CN(CC)CC)c1ccccc1` (stereo unspecified): the growth inhibition in assay [1] was -1.15%; in assay [2], -6.35%; in assay [3] it was -3.25%; in assay [4] it was 1.8%; in assay [5], 1.95%; in assay [6], 10.3%.

`Cc1cccc(C)c1C1=NCCN1`: the growth inhibition in assay [1] was 3.55%; in assay [2], -8.95%; in assay [3], -8.95%; in assay [4], -39.2%; in assay [5], -16.8%; in assay [6] it was 1.65%.

With `Cc1nc2c(o1)C(=O)c1ccccc1C2=Nc1ccc(N2CCOCC2)cc1`, the growth inhibition in assay [1] is 78.9% (active); in assay [2], 29.7%; in assay [3], 13.2%; in assay [4], -1.15%; in assay [5], 11.9%; in assay [6], 39.1%.

Consider `CCCCC(=O)N1SC(NC(=O)OC)=Nc2ccccc21`, for which the growth inhibition is 61% in assay [1]; 42.4% in assay [2]; 61.8% in assay [3]; 67.2% in assay [4]; 92.4% (active) in assay [5]; 76.2% (active) in assay [6].
